The list is not random: actives were taken first. Their share in the collection is about 3.4%.
TEAD-YAP inh: TEAD-YAP interaction inhibition, primary screen, TEAD-YAP interaction inhibitor project, luminescence, HEK-TIYL cells; 640,000 compounds, 1.4% hits; TEAD-Gal4/YAP UAS-luciferase luminescence; inhibition, % at 9.12 µM; in the data active means inhibition above about 32%
GPR151 activ: activators of human GPR151, primary screen, cell-based, PathHunter beta-arrestin, luminescence. PathHunter beta-arrestin GPR151 cells. activation, % at 11.2 µM. 650,000 compounds, 1% hits; in the data active means activation above about 4.9%
Target sequence (Q8TDV0 whole entry, looked up): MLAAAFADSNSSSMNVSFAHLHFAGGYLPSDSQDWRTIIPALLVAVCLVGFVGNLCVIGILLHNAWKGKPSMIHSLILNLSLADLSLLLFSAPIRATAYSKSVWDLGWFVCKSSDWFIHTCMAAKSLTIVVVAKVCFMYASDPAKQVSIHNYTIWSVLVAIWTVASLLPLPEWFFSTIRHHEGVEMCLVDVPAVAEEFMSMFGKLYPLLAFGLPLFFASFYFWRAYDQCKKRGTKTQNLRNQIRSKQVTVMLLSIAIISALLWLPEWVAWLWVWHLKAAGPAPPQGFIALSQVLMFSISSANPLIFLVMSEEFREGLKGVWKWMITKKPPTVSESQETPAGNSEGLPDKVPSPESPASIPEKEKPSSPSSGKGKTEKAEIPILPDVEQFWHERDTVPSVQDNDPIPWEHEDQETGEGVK
FBW7 act: FBW7 E3 ligase activators, primary screen, biochemical, AlphaScreen, human. F-box/WD repeat-containing protein 7 (Homo sapiens), Q969H0. AlphaScreen FBW7–phospho-cyclin E peptide binding, activator screen. normalized activity (activation), % at 26.1 µM. 650,000 compounds, 0.13% hits. AID 1259310, 2017; in the data active means normalized activity above about 1.9%;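 further: purified mutant Fbw7 with reduced substrate affinity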
MITF primary: MITF inhibitors, primary screen, biochemical, AlphaScreen, human | Microphthalmia-associated transcription factor (Homo sapiens), O75030 | AlphaScreen MITF homodimerization, bead proximity signal | inhibition, % at 2.6 µM | 650,000 compounds, 0.91% hits; in the data active means inhibition above about 50%
A number is an active result; n = inactive; x = no result shown.

SMILES	TEAD-YAP inh	GPR151 activ	FBW7 act	MITF primary
Cc1ccc(NC(=O)Cc2nn(C)c(=O)c3ccccc23)cc1	42	n	n	n
Cc1ccc(N2C(=O)/C(=C/c3ccc(N4CCOCC4)o3)C(=O)NC2=S)cc1	n	n	n	n
CCCCNc1nc2ccccc2c2nc(-c3cccnc3)nn12	n	n	n	n
Cc1ccc(NC(=O)CSc2ccc3ccccc3n2)c(C)c1	76	n	n	n
O=C(Nc1cc(C(F)(F)F)ccc1N1CCCC1)c1cc([N+](=O)[O-])ccc1Cl	86	n	n	n
CSc1nc(Nc2ccnc(Nc3ccc(N4CCOCC4)cc3)c2)c(C(N)=O)s1	41	n	n	n
CC(C)C(=O)NC(c1ccccc1Cl)c1ccc2cccnc2c1O (stereo not drawn)	84	n	n	n
COc1cccc(-c2nc(-c3ccccn3)no2)c1	86	n	n	n
Cc1nnc(NC(=S)NC(=O)c2ccc(Br)cc2)s1	n	n	n	n
COc1ccccc1N1CCN(C2CCCN(S(=O)(=O)c3ccc(C)cc3)C2)CC1 (stereo not drawn)	n	n	n	n
O=C(NCCCN1CCOCC1)c1ccc([N+](=O)[O-])cc1	n	n	n	n
Cc1ccc(OC(C)C(=O)NNC(=S)NCC2CCCO2)c([N+](=O)[O-])c1 (stereo not drawn)	n	n	n	n
COc1cccc(CCc2nc3c(OC)cc(-c4cn[nH]c4)cc3c(=O)[nH]2)c1	36	n	n	n
O=C(c1cc2ccccc2o1)c1cnc2ccccn12	39.5	n	n	n
COc1cccc(/C(C)=N/NC(=O)c2cc(-c3ccncc3)nc3ccccc23)c1	49	n	n	n
COc1cc(Nc2nc(NCCN3CCOCC3)c3ncn(-c4ccccc4)c3n2)cc(OC)c1OC	42	n	n	n
O=C(COC(=O)c1ccc(O)cc1)NC1CCCCCC1	n	n	n	n
CSc1ccc(COC(=O)C2COc3ccccc3O2)cc1 (stereo not drawn)	n	n	n	n
COc1ccc(C2=CC(c3cccc(OC)c3)n3ncnc3N2)cc1 (stereo not drawn)	43	n	n	n
Cc1ccc2onc(CC(=O)NCc3ccc(F)cc3)c2c1	n	n	n	n
O=C(NCc1cccnc1)c1cc2n(n1)C(C(F)(F)F)CC(c1ccc(Cl)cc1)N2 (stereo not drawn)	n	n	n	n
O=C(CCl)N(CC1CCCO1)C1CCS(=O)(=O)C1 (stereo not drawn)	n	n	n	n
COc1ccc(S(=O)(=O)N2CCOc3ccccc32)cc1	48.5	n	n	n
COc1cc(/C=C2/NC(=S)NC2=O)ccc1O	54.4	n	n	n
CC(=O)N1CCc2c(sc(NC(=O)c3ccc4c(c3)OCCO4)c2C#N)C1	40	n	n	n
SMILES	TEAD-YAP inh	GPR151 activ	FBW7 act	MITF primary
Cc1ccc(CCC(=O)Nc2ccc(Cl)cc2Cl)o1	n	n	n	n
O=C(CCl)N(C1CC1)C1CCS(=O)(=O)C1 (stereo not drawn)	54	n	n	n
CC(=O)NC(C(=O)OCc1cnc(-c2ccccc2)s1)C(C)C (stereo not drawn)	58.8	n	n	n
CCOc1cc(C(=O)Nc2sccc2C(N)=O)cc(OCC)c1OCC	36.4	n	n	n
Cc1cc(Nc2ccc(N3CCOCC3)cc2)nc(Nc2ccc(C(F)(F)F)cc2)n1	n	n	n	n
CCC(=O)Nc1ccc(S(=O)(=O)N2c3ccccc3CC2C)cc1 (stereo not drawn)	n	n	n	n
Nc1nc(NCCN2CCOCC2)nc2c1ncn2-c1ccsc1	n	n	n	n
CC1(C)CC(=O)C2=C(C1)NC(=O)CC2c1ccc(F)cc1 (stereo not drawn)	n	n	n	n
CCOc1cc(C(Nc2cc(C)ccn2)c2ccc3cccnc3c2O)ccc1O (stereo not drawn)	n	n	n	69
O=C(c1ccc(S(=O)(=O)c2cccc(Cl)c2)c([N+](=O)[O-])c1)N1CCN(c2ccc(F)cc2)CC1	n	n	n	n
Cc1nnc(N/N=C/c2cc(Cl)ccc2O)[nH]c1=O	92	n	n	127
CCOc1ccc(Br)cc1C(=O)N/N=C/c1ccc(C)o1	36.2	n	n	n
Cc1sc2ncnc(N/N=C/c3ccccn3)c2c1C	92.3	n	n	n
CC(=O)c1ccc(Sc2nnnn2-c2ccccc2)c([N+](=O)[O-])c1	33.2	n	n	n
CCOC(=O)C1=C(C)NC2=C(C(=O)CC(c3ccccc3)C2)C1c1ccsc1 (stereo not drawn)	43.8	n	n	n
COc1cc(Cc2nccc3cc(OC)c(OC)cc23)c(NC(=O)c2cc(OC)c(OC)c(OC)c2)cc1OC	n	n	n	n
O=C1CCCN1CCCNc1nc(NCCN2CCOCC2)nc2c1ncn2-c1ccsc1	n	n	n	n
CCN(CC)c1ccc2nc3c4ccccc4c(=O)cc-3oc2c1	34	n	n	n
CCOCCCNC1CCN(c2nc(C)c3cc(C)ccc3n2)CC1	49	n	n	n
CN(C)S(=O)(=O)N1CCN(c2cc(-n3cccn3)ncn2)CC1	n	n	n	n
C/C(=N\NC(=O)c1cc(-c2ccncc2)nc2ccccc12)c1ccc(-n2ccnc2)cc1	43	n	n	n
CC1CCCN(C2(O)C(=O)Nc3c(C(F)(F)F)cccc32)C1 (stereo not drawn)	n	n	n	n
Cc1sc2nc(C3CCCN(C(=O)C(C)(C)C)C3)[nH]c(=O)c2c1C (stereo not drawn)	92	n	n	n
O=C(Cn1ncc2ccccc21)Nc1ccc(Br)cn1	38	n	n	n
Cc1cc(N2CCOCC2)nc(Nc2ccc(NC(=O)COc3ccccc3)cc2)n1	80.8	n	n	n
SMILES	TEAD-YAP inh	GPR151 activ	FBW7 act	MITF primary
CN1C/C(=C/c2cccnc2)C(=O)/C(=C/c2cccnc2)C1	74.0	n	n	n
CC(C(=O)NC1CCCCCC1)N1Cc2ccccc2C1=O (stereo not drawn)	n	n	n	n
COC(=O)Cn1cc(S(=O)(=O)NCc2cccc(OC)c2)c2cc([N+](=O)[O-])ccc21	n	n	n	n
Cc1cc(Br)c(S(=O)(=O)N2CCC(C)CC2)cc1C	n	n	2.1	n
CCOCCOC(=O)C1=C(C)NC2=C(C(=O)CC(c3cccs3)C2)C1c1cccs1 (stereo not drawn)	n	n	n	n
CCOC(=O)Cc1ccc(N(Cc2ccc(F)cc2)S(=O)(=O)c2ccc(Br)cc2)cc1	n	n	n	n
COc1ccccc1Nc1nc(Cl)cc(N)c1[N+](=O)[O-]	n	n	n	n
Cc1cc(Nc2ccc(N3CCOCC3)cc2)nc(Nc2nc3ccccc3n2C)n1	42.1	n	n	n
Cc1nc(C(=O)N2CCCC(c3nc(-c4ccncc4)ncc3-c3ccccc3)C2)cs1 (stereo not drawn)	54	n	n	n

Assay outcomes deposited in PubChem BioAssay by The Scripps Research Institute Molecular Screening Center.
